# Test results taken from PubChem BioAssay (NCI).
# Compounds without any hit were thinned out: in the full panel of roughly 79,000, 15% have a hit. Values without a mark were called inactive. The source made the active and inactive calls. Rule as the data show it: active = growth inhibition above about 70%; inactive = the rest.
# Test: NCI Yeast Anticancer Drug Screen. Data for the bub3 strain (AID 167)
# Conditions: S. cerevisiae bub3 mutant strain, at 50.0 µM, stronger effect = higher value
# Outline: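 Growth of a checkpoint-deficient yeast mutant is measured after compound exposure. Values represent inhibition relative to vehicle.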
row,SMILES,growth inhibition
1,COc1ccc(NC(=S)NNC(=O)c2nsc3ccccc23)cc1,-0.8%
2,COc1ccc(CC2OCCC3c4ccccc4NC23)cc1OC (stereo not given),3%
3,C/C=N\N1C(=O)c2ccccc2C1=O,19.4%
4,CC(C)=CC1C(C(=O)Oc2c(Cl)c(Cl)c(Cl)c(Cl)c2Cl)C1(C)C (stereo not given),-4.15%
5,O=[N+]([O-])c1c(Cl)cc(Cl)c([N+](=O)[O-])c1-c1ccccc1,14.2%
6,Cc1cccc(Nc2nnc(Nc3cccc(C)n3)c3ccccc23)n1,-3.8%
7,C/C(CC(=O)c1ccccc1)=C1\C(=O)NN(c2ccccc2)C1=O,64.6%
8,O=C(/C=C/CC(O)(c1ccccc1)c1ccccc1)Nc1ccccc1Cl,10.1%
9,COc1ccc(C(=O)c2ccc(C)c3c(C)cccc23)cc1,-7.9%
10,O=C1NC(=O)N2CCCOC2C1c1ccccc1 (stereo not given),-2.7%
11,O=C1OC2(CC1n1cnc3ccccc3c1=O)C(=O)Nc1ccccc12 (stereo not given),-1.15%
12,COc1cc(OC)c(OC)cc1/C=N/N=C(\N)NO,-13.1%
13,CN(C)CCCN(c1nc2cc(Cl)ccc2o1)c1nc2cc(Cl)ccc2o1,8.7%
14,COC(=O)C(C#N)(CCc1ccc([N+](=O)[O-])cc1)CCc1ccc([N+](=O)[O-])cc1,5.6%
15,Cc1ccc(S(=O)(=O)Nc2ccccc2-c2nc3ccc([N+](=O)[O-])cc3c(=O)o2)cc1,11.8%
16,CC(=O)Oc1ccc(C(C)C)cc1,-11.2%
17,Cc1cc(Cl)nc2ccc(Cc3ccc(Cl)cc3)cc12,11.1%
18,Cc1cccc2c(CC(N)C(=O)O)c[nH]c12 (stereo not given),-16.6%
19,N#Cc1cc2c3ccccc3ncc2c2ccccc12,-1.7%
20,C/C=N\n1c(C)c(C#N)c(C#N)c1N,-21.7%

row,SMILES,growth inhibition
1,CC(=O)CC1CCc2ccc3ccccc3c2C1c1cccc2ccccc12 (stereo not given),2.4%
2,Cc1ccc(/C=C/C(=O)C(C)(C)CN2CCCCC2)cc1,10%
3,COC(=O)c1c2c(cc3c1CC1(C3)Cc3cc4c(c(C(C)=O)c3C1)CCC4)C=CC2 (stereo not given),-5.75%
4,NC(=O)CNc1ccc(CC2CCOC2=O)cc1 (stereo not given),0.6%
5,C/C(=N/O)C1CC(C)([N+](=O)[O-])CCC1(C)O (stereo not given),5.45%
6,CC(NC(=O)Nc1ccccc1Cl)c1ccccc1 (stereo not given),34%
7,CCCCS(=O)(=O)C[N+](C)(CC)CC,-4.65%
8,O=C(NC(=O)c1ccc(Cl)c(Cl)c1)Nc1ccc(Cl)cc1,11.2%
9,CC1=NC(C(=O)O)C(C)(C)S1 (stereo not given),-3.4%
10,CC(=O)c1ccc(N=Nc2ccc3nonc3c2N)cc1,5.25%
11,Cc1c(C(=N)N)oc2ccccc12,-4.15%
12,CCCCCC(=O)Oc1c(C(C)CC)cc([N+](=O)[O-])cc1[N+](=O)[O-] (stereo not given),97.3% (active)
13,CC(Oc1ccccc1)C(=O)NNC(=O)OC(C)(C)C (stereo not given),-18.6%
14,O=C(O)C(c1ccccc1)C(O)C1CCCCC1 (stereo not given),-8.1%
15,CCC1CCCCC1O (stereo not given),-22.7%
16,CCCCCCSc1nc2c([nH]1)c(=O)n(C)c(=S)n2C,13.9%
17,COc1ccc(N2C(=O)C(C)SC23C(=O)Nc2ccccc23)cc1 (stereo not given),4.75%
18,O=c1c2c(oc3cc(OCC4CO4)ccc13)CCC2 (stereo not given),-9.05%
19,CNC(=S)NNc1ncnc2c1ncn2-c1ccc(C)cc1,11.4%
20,CCc1cccc(C)c1N1C(=O)C(=O)C(c2nc3ccccc3o2)C(=O)C1=O,-4.55%

# Test: NCI Yeast Anticancer Drug Screen. Data for the mlh1 rad18 strain (AID 175)
# Conditions: S. cerevisiae mlh1 rad18 strain growth inhibition; at 50.0 µM; stronger effect = higher value
# Outline: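 Genetically defined yeast (DNA repair-deficient) exposed to compounds; growth inhibition determined relative to vehicle.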
row,SMILES,growth inhibition
1,COc1ccc(NC(=S)NNC(=O)c2nsc3ccccc23)cc1,-0.15%
2,COc1ccc(CC2OCCC3c4ccccc4NC23)cc1OC (stereo not given),-2.05%
3,C/C=N\N1C(=O)c2ccccc2C1=O,14.8%
4,CC(C)=CC1C(C(=O)Oc2c(Cl)c(Cl)c(Cl)c(Cl)c2Cl)C1(C)C (stereo not given),31.2%
5,O=[N+]([O-])c1c(Cl)cc(Cl)c([N+](=O)[O-])c1-c1ccccc1,-31.7%
6,Cc1cccc(Nc2nnc(Nc3cccc(C)n3)c3ccccc23)n1,4%
7,C/C(CC(=O)c1ccccc1)=C1\C(=O)NN(c2ccccc2)C1=O,60.1%
8,O=C(/C=C/CC(O)(c1ccccc1)c1ccccc1)Nc1ccccc1Cl,-10.2%
9,COc1ccc(C(=O)c2ccc(C)c3c(C)cccc23)cc1,4.85%
10,O=C1NC(=O)N2CCCOC2C1c1ccccc1 (stereo not given),22.3%
11,O=C1OC2(CC1n1cnc3ccccc3c1=O)C(=O)Nc1ccccc12 (stereo not given),11.2%
12,COc1cc(OC)c(OC)cc1/C=N/N=C(\N)NO,-10.4%
13,CN(C)CCCN(c1nc2cc(Cl)ccc2o1)c1nc2cc(Cl)ccc2o1,48.5%
14,COC(=O)C(C#N)(CCc1ccc([N+](=O)[O-])cc1)CCc1ccc([N+](=O)[O-])cc1,25.9%
15,Cc1ccc(S(=O)(=O)Nc2ccccc2-c2nc3ccc([N+](=O)[O-])cc3c(=O)o2)cc1,45.2%
16,CC(=O)Oc1ccc(C(C)C)cc1,-1.6%
17,Cc1cc(Cl)nc2ccc(Cc3ccc(Cl)cc3)cc12,-10.1%
18,Cc1cccc2c(CC(N)C(=O)O)c[nH]c12 (stereo not given),-3.35%
19,N#Cc1cc2c3ccccc3ncc2c2ccccc12,-6%
20,C/C=N\n1c(C)c(C#N)c(C#N)c1N,-35.5%

row,SMILES,growth inhibition
1,CC(=O)CC1CCc2ccc3ccccc3c2C1c1cccc2ccccc12 (stereo not given),25.4%
2,Cc1ccc(/C=C/C(=O)C(C)(C)CN2CCCCC2)cc1,17.9%
3,COC(=O)c1c2c(cc3c1CC1(C3)Cc3cc4c(c(C(C)=O)c3C1)CCC4)C=CC2 (stereo not given),-22.6%
4,NC(=O)CNc1ccc(CC2CCOC2=O)cc1 (stereo not given),-5.7%
5,C/C(=N/O)C1CC(C)([N+](=O)[O-])CCC1(C)O (stereo not given),5.65%
6,CC(NC(=O)Nc1ccccc1Cl)c1ccccc1 (stereo not given),11.1%
7,CCCCS(=O)(=O)C[N+](C)(CC)CC,3.45%
8,O=C(NC(=O)c1ccc(Cl)c(Cl)c1)Nc1ccc(Cl)cc1,8%
9,CC1=NC(C(=O)O)C(C)(C)S1 (stereo not given),-6%
10,CC(=O)c1ccc(N=Nc2ccc3nonc3c2N)cc1,-9.45%
11,Cc1c(C(=N)N)oc2ccccc12,3.95%
12,CCCCCC(=O)Oc1c(C(C)CC)cc([N+](=O)[O-])cc1[N+](=O)[O-] (stereo not given),98.2% (active)
13,CC(Oc1ccccc1)C(=O)NNC(=O)OC(C)(C)C (stereo not given),3.9%
14,O=C(O)C(c1ccccc1)C(O)C1CCCCC1 (stereo not given),4.5%
15,CCC1CCCCC1O (stereo not given),6.1%
16,CCCCCCSc1nc2c([nH]1)c(=O)n(C)c(=S)n2C,19.1%
17,COc1ccc(N2C(=O)C(C)SC23C(=O)Nc2ccccc23)cc1 (stereo not given),18.8%
18,O=c1c2c(oc3cc(OCC4CO4)ccc13)CCC2 (stereo not given),-21.4%
19,CNC(=S)NNc1ncnc2c1ncn2-c1ccc(C)cc1,4.25%
20,CCc1cccc(C)c1N1C(=O)C(=O)C(c2nc3ccccc3o2)C(=O)C1=O,34.5%
